Sampled rows, rich in hits. Any-hit rate of the full collection: about 19%.
AMA1 RON2 block: AMA1-RON2 (P. falciparum) interaction inhibition. AlphaScreen AMA1-biotinylated RON2 peptide binding. Potency, µM (series often up to 58.2 µM), actives largely listed as inhibitors. 0.2% of 360,000 active. AID 720542; note: nearly all actives have a fitted effect of over 45% in size
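AMA1 (3D7) with his tag at 25 nM final met compounds first, then biotinylated RON2 peptide at 25 nM; detection used donor plus acceptor beads, 10 µg/mL apiece, read by AlphaScreen after 30 min at room temperature.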
Pf growth 96h: inhibits malaria parasite growth, 96 h; P. falciparum luciferase reporter growth, 96 h; Potency, µM (top dose mostly 28.7 µM), most hits filed as inhibitors; 6.9% of 320,000 active
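Two-generation exposure (96 h) targets delayed-death phenotype. Reporter parasites carrying integrated firefly luciferase, in red cells at 2% hematocrit and 0.05% parasitemia final, kept at 37 C, 5% CO2; luminescence loss indicates inhibition.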
Cycloheximide cs: affects cycloheximide protein synthesis inhibition readout, counter-screen; cell reporter, cycloheximide protein synthesis inhibition counterscreen; 12% of 300,000 active; max response, %; AID 2314; in the data active = max response mostly above about 13%, no sharp cut-off; inactive = mostly below about 14%; note: read at 38.3 µM for the half of the compounds with a filed dose
Shiga inhibitor: Shiga toxin inhibition | Vero cells, Shiga toxin protein synthesis inhibition reporter | inhibition, % at 38.7 µM | 9.2% of 290,000 active | AID 2315; in the data active = inhibition mostly above about 28%, no sharp cut-off; inactive = mostly below about 43%
Pf growth 48h: inhibits P. falciparum growth in the first generation, 48 h; AID 504832; 5.9% of 310,000 active; Potency, µM (titrated, usually from 28.7 µM), hits mostly inhibitors; P. falciparum luciferase growth in erythrocytes, 48 h
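A one-generation exposure of luciferase-tagged malaria parasites in RPMI 1640/Albumax erythrocyte culture, 37 C and 5% CO2. Inhibition is inferred from decreased luminescence after adding detection reagent.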
SARS PLP yeast: blocks SARS-CoV papain-like protease in a yeast assay; S. cerevisiae expressing SARS-CoV PLpro, growth rescue; Potency, µM (top dose mostly 32.9 µM), usual class: activators; 0.19% of 330,000 active; calls by dose curve; note: nearly all actives have a fitted effect of over 55% in size
Of the large screens only hits and unclear results are named; the others gave an inactive call. Unless noted, calls come from the whole dose curve; as a rule, active = well fitted curve in the direction sought with a large enough effect; inconclusive = small, poorly fitted or top-dose-only effect, or another doubt; inactive = no such curve, though single readings can be large; an effect the other way counts as inactive or inconclusive.

Nc1nonc1C(=O)N/N=C/c1ccc(Br)o1	Cycloheximide cs 39, Shiga inhibitor 72
NC(=O)CCn1c(C(=O)c2cc(Cl)c(N)c(Cl)c2)c2ccccc2[n+]1[O-]	Pf growth 96h 10µM, Pf growth 48h inconclusive
CCCCNC(=O)c1nc(-c2ccccc2)oc1-c1ccc(Cl)cc1	none (no result: Pf growth 96h, Cycloheximide cs, Shiga inhibitor, Pf growth 48h, SARS PLP yeast)
COC(=O)c1ccc(NC(c2ccc(Cl)cc2)P(=O)(OC)OC)cc1 (stereo not drawn)	Cycloheximide cs 32
O=c1c2ccccc2nc(CNc2ccccc2)n1-c1ccccc1	Pf growth 96h 7.4µM, Pf growth 48h inconclusive
O=C1CC(Cc2ccc(Br)cc2)C(=O)N1c1ccccc1 (stereo not drawn)	Pf growth 96h inconclusive
CC1CCCC(C)N1C(=O)Cn1c(SCC(=O)Nc2ccc3c(c2)OCO3)nc2ccccc21 (stereo not drawn)	Pf growth 96h 13µM, Pf growth 48h inconclusive
CCN(CC)CCCn1c2c(c(SCC(=O)Nc3ccc(OC(F)(F)F)cc3)nc1=O)CCC2	Pf growth 96h inconclusive, Pf growth 48h inconclusive (no result: Cycloheximide cs, Shiga inhibitor)
N/C(=N/OCC(=O)Nc1cccc2ccccc12)c1nonc1N	Pf growth 96h inconclusive
CCn1nc(C)c(/C=N/NC(=O)Cn2nc(C)cc2C)c1C	none
CCNC(=O)C1CCCN(C(=O)c2ccc3ccccc3c2)CC1 (stereo not drawn)	none (no result: Pf growth 96h, Cycloheximide cs, Shiga inhibitor, Pf growth 48h, SARS PLP yeast)
COc1cc(C(=O)N2CCCC(c3nc(-c4cccs4)no3)C2)cc(OC)c1OC (stereo not drawn)	none
CC1Cc2nc(SCC(=O)Nc3ccc4c(c3)OCO4)n(Cc3ccccc3)c(=O)c2S1 (stereo not drawn)	Cycloheximide cs 56, Shiga inhibitor 83, Pf growth 48h 2.3µM
COc1ccc(NC(=O)c2ccc(COCC(F)(F)C(F)F)cc2)cc1	Pf growth 96h inconclusive, Cycloheximide cs 53, Shiga inhibitor active
CCOC(=O)C1=C(N)OC2=C(C(=O)CC(C)(C)C2)C1c1ccc(C)s1 (stereo not drawn)	Cycloheximide cs 26, Shiga inhibitor 89
Cc1ccc(CNC(=O)c2ccc(CN3CCOCC3)cc2)cc1	none
Cc1cc(C)c(OCCCn2ccnc2)c(C)c1	Pf growth 48h inconclusive
Cc1onc(-c2ccccc2)c1-c1nnc(-c2ccccc2C(F)(F)F)o1	none
O=C1NC(=S)S/C1=C\C=C\c1ccc([N+](=O)[O-])o1	Pf growth 96h 0.29µM, Cycloheximide cs 80, Shiga inhibitor 92, Pf growth 48h 0.29µM
CCCC(=O)N1CCCC(c2nc(-c3cccs3)no2)C1 (stereo not drawn)	Cycloheximide cs 21, Shiga inhibitor 86 (no result: Pf growth 96h)
Cc1cccc(NC(=O)c2ccc(C(=O)Nc3cccc(C)c3)nc2)c1	Shiga inhibitor 64
COc1ccc(-c2cc(=O)c3c(O)cc(O)cc3o2)cc1O	Cycloheximide cs 34, Shiga inhibitor 70 (no result: AMA1 RON2 block, Pf growth 96h, Pf growth 48h, SARS PLP yeast)
CC1=C(C(=O)N2CCOCC2)CC(CC(=O)NCCCCc2ccccc2)C(=O)N1CCC1=CCCCC1 (stereo not drawn)	none (no result: Pf growth 96h, Cycloheximide cs, Shiga inhibitor, Pf growth 48h, SARS PLP yeast)
COC(=O)N/N=C/c1ccc([N+](=O)[O-])s1	Pf growth 96h 8.28µM, Pf growth 48h 14.7µM
Brc1ccccc1-c1nnc(CSc2nnnn2-c2ccccc2)o1	Cycloheximide cs 29, Shiga inhibitor 54
CC1(C)CC2(CCCN(CC(O)(c3ccccc3)c3ccccc3)C2)CCO1 (stereo not drawn)	Pf growth 96h inconclusive, Pf growth 48h inconclusive
COC(=O)C1=C(c2ccc(F)cc2F)C[C@@H]2CC[C@H]1N2C(=O)NCCOc1ccc(OC)cc1	Pf growth 48h 10.4µM (no result: Cycloheximide cs, Shiga inhibitor)
CC(=O)Nc1ccc(C(=O)CSc2nnnn2C2CCCC2)cc1	Cycloheximide cs 15
Cn1c(SCC(=O)N/N=C/c2ccc([N+](=O)[O-])s2)nnc1-c1ccccc1	Pf growth 96h inconclusive, Pf growth 48h 6.57µM
Cc1cccc(NC(=O)CSCC(=O)Nc2ccccc2C(=O)NC2CC2)c1	none (no result: Cycloheximide cs, Shiga inhibitor)
Cc1ccccc1OCC(=O)OCC(=O)Nc1cc(S(=O)(=O)N2CCCCC2)ccc1Cl	none (no result: Cycloheximide cs, Shiga inhibitor)
COc1ccccc1NS(=O)(=O)c1cc2c3c(c1)CC(=O)N3CCC2	Pf growth 48h 9.3µM
CCOC(=O)N1CCN(CC(=O)c2ccc(O)cc2O)CC1	none (no result: SARS PLP yeast)
COc1ccc(S(=O)(=O)N2CCCCC2)cc1C(=O)N1CCCC1	Pf growth 96h 2.3µM
O=C(CSc1nnnn1C1CCCCC1)NCc1ccc2c(c1)OCO2	Pf growth 96h inconclusive
CCCc1cc(NCCCn2ccnc2)n2nc(C)c(-c3ccccc3)c2n1	Pf growth 96h 0.41µM, Pf growth 48h inconclusive
CCOC(=O)C1=C(N)OC2=C(C(=O)CC(C)(C)C2)C1c1ccc(CC)s1 (stereo not drawn)	Pf growth 96h 4.1µM
Cc1cc(NCCCN2CCOCC2)n2ncc(-c3ccc(Cl)cc3)c2n1	Cycloheximide cs 22
COc1cccc(CN(C(=O)Cc2c[nH]c3ccccc23)C(C(=O)NC2CCCCC2)c2ccc(C)o2)c1 (stereo not drawn)	Pf growth 96h inconclusive, Pf growth 48h 13µM
CCCC(=O)c1cc2ccccc2oc1=O	none
COC(=O)c1[nH]c2ccccc2c1NC(=O)CNC1CCCCC1	none
CCOC(=O)c1c(C)n(C)c2ccc(OC(C)=O)cc12	Pf growth 96h inconclusive
CCCC(C)c1nnc(NC(=O)c2cc(C(=O)OC)cc([N+](=O)[O-])c2)s1 (stereo not drawn)	none
O=C(COc1ccc(Br)cc1)Nc1ccc([N+](=O)[O-])cn1	Pf growth 96h 4.1µM
COc1cccc(C(=O)O/N=C2\CCS(=O)(=O)c3sccc32)c1	none
COc1ccc(NC2CCCN(C(=O)C3=NN(C)C(=O)CC3)C2)cc1OC (stereo not drawn)	none
O=C(Cc1ccccc1)N/N=C/c1ccc([N+](=O)[O-])s1	Pf growth 96h 8.28µM, Shiga inhibitor 111.5, Pf growth 48h 7.38µM
Cc1ccccc1NCC(=O)N/N=C/c1c(C)c(C(=O)c2ccc(Cl)cc2)n2ccccc12	Pf growth 96h 4.7µM, Pf growth 48h 13µM, SARS PLP yeast inconclusive
O=C(Nc1ccon1)c1sc2cc(F)ccc2c1Cl	Cycloheximide cs 33, Shiga inhibitor 75
CCOc1ccc(C2CC(c3cccc(OC)c3OC)n3nnnc3N2)cc1Cl (stereo not drawn)	Pf growth 48h 12µM
Cc1cc(C)c(C(=O)Nc2ccc(Br)c(C(F)(F)F)c2)c(C)c1	Pf growth 96h 9.28µM, Pf growth 48h 13.1µM
Cc1ccc(C(C(=O)NC2CCCCC2)N(Cc2ccccc2)C(=O)Cc2c[nH]c3ccccc23)o1 (stereo not drawn)	Pf growth 96h inconclusive, Pf growth 48h inconclusive
CS(=O)(=O)N(CC(=O)Nc1cc(Cl)ccc1Cl)c1ccccc1	none (no result: Pf growth 48h)
Cc1ccc(Cl)cc1NC(=S)N(CCN(C)C)C(C)c1ccccn1 (stereo not drawn)	none
O=C1N[C@@H](Cc2ccccc2)C(=O)N2[C@@H]3N(S(=O)(=O)c4ccccc4)c4ccccc4[C@]3(Br)C[C@@H]12	none (no result: Pf growth 96h, Cycloheximide cs, Shiga inhibitor, Pf growth 48h, SARS PLP yeast)
Oc1cccc(C=NNc2ccccn2)c1	none (no result: Pf growth 96h, Cycloheximide cs, Shiga inhibitor, Pf growth 48h, SARS PLP yeast)
O=C(c1cc2cc(F)ccc2[nH]1)N1CCc2ccccc21	Pf growth 96h inconclusive, Cycloheximide cs 34, Shiga inhibitor 74, Pf growth 48h inconclusive
CSc1ccccc1C(=O)Nc1ncc(C)s1	none (no result: Pf growth 48h)
